Source: PubChem BioAssay
Compounds with a hit are over-represented: about 5.2% of the library has one in this group of screens.
PostGolgi ctrl = inhibits growth of the yeast control strain. inhibition, % at 10 µM. 98,000 tested, 5% active. efflux-deficient yeast background strain, growth absorbance A615, 16 h. AID 738
EphB4 antag = antagonists of human EphB4-ephrin-B2 interaction; P54760; EphB4 LBD / TNYL-RAW-Alexa532 peptide, fluorescence polarization; inhibition, % at 7 µM; 97,000 tested, 0.15% active; AID 720;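 active means inhibition above the screen-wide mean inhibition plus 3 SD, cut at about 15% in these data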
Target sequence (P54760 whole entry, looked up, the tested form may be a part): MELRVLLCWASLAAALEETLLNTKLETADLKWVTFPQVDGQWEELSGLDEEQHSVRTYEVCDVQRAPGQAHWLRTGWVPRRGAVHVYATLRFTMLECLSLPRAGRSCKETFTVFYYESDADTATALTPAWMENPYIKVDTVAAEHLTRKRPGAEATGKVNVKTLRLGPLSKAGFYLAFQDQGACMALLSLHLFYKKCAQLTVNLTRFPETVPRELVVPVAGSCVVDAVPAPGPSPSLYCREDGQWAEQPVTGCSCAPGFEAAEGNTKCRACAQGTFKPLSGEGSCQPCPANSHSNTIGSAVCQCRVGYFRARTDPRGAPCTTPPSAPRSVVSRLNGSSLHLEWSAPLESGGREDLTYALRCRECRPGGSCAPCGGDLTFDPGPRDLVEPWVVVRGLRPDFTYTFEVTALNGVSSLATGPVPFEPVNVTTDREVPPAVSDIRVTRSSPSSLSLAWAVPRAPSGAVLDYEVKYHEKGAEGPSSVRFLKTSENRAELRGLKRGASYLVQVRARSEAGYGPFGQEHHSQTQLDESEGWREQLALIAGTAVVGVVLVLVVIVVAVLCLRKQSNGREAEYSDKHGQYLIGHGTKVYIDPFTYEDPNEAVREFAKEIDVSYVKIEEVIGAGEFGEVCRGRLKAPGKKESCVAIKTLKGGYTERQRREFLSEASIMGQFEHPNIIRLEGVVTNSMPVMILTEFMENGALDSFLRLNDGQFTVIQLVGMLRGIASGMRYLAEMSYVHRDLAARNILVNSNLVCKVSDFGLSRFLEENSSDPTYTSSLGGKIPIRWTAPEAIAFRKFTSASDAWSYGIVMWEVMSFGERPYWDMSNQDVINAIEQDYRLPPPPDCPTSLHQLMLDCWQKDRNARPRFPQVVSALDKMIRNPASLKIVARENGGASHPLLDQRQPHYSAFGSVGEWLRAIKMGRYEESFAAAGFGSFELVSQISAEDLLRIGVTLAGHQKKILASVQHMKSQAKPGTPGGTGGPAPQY
PostGolgi yeast = growth inhibition of a yeast mutant, post-Golgi transport screen; post-Golgi transport phenotypic cell assay; AID 739; 98,000 tested, 0.9% active; inhibition, % at 10 µM;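 further: yeast cells grown in 1536-well plates; yeast grown about 18 h at 30C before absorbance read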
Calb biofilm kill = kills Candida albicans biofilms. C. albicans biofilm + clotrimazole, Alamar Blue. inhibition, % at 6 µM. 85,000 tested, 0.14% active. AID 834;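 active means inhibition above 20%; inactive means inhibition below 20%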;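 further: preformed 24 hr biofilms exposed to compound for 48 hr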
Each line names hits and unclear results; the compound was inactive in the other large screens. Unless noted, no stated cut-off is given here; in the data, active means inhibition above about 30%; inactive means the rest.

COc1ccc(C=Nc2cccc3c(=O)[nH][nH]c(=O)c23)c2ccccc12	none
CC(=O)N1c2c(ccc3ccccc23)C(C)CC12CCCCC2 (stereo not drawn)	PostGolgi ctrl 38.1
OC(CN1CCN(c2ccccn2)CC1)Cn1c2ccc(Cl)cc2c2cc(Cl)ccc21 (stereo not drawn)	PostGolgi ctrl 96.8, PostGolgi yeast 96.6
OC(CN1CCN(c2ccccc2)CC1)Cn1c2ccccc2c2ccccc21 (stereo not drawn)	PostGolgi ctrl 36.5
COc1ccc2c(c1)c(=O)oc1cc(OCC(=O)NC3CCCCC3)ccc12	PostGolgi ctrl 93.1, PostGolgi yeast 80.8
C/C(CCc1oc2c(Br)cc(Br)cc2c1-c1ccc(C)o1)=N\O	none (no result: PostGolgi ctrl, PostGolgi yeast)
O=C(CN(c1ccc(F)cc1)S(=O)(=O)c1ccc2c(c1)OCCO2)NCC1CCCO1 (stereo not drawn)	PostGolgi ctrl 33.3
c1ccc(-c2nc(N3CCN(c4ccccc4)CC3)nc(-n3ccnc3)n2)cc1	PostGolgi ctrl 54
c1ccc2c(c1)c1ccccc1n1c(-c3ccc4c(c3)OCO4)nnc21	PostGolgi ctrl 43 (no result: Calb biofilm kill)
Cc1nn(C(C)(C)C)c(OC(=O)c2ccc3c(c2)OCO3)c1S(=O)(=O)c1ccccc1	PostGolgi ctrl 37
O=c1nc(NC2CCCC2)ccn1Cc1cccc(Br)c1	PostGolgi ctrl 49.8
O=C(N/N=C/c1ccc(OC(=O)c2ccccc2)cc1)c1ccc(CN2CCOCC2)cc1	PostGolgi yeast 80 (no result: Calb biofilm kill)
Cc1cc(NC(=O)Cn2nnc3sc4c(c3c2=O)CCCC4)no1	none
CN(C)c1oc(-c2ccccc2Cl)nc1S(=O)(=O)c1ccccc1	PostGolgi ctrl 31.9
O=C(c1ccccc1Cl)N1N=C(c2ccc(Br)cc2)CC1c1nc2ccccc2[nH]1 (stereo not drawn)	PostGolgi ctrl 63.9 (no result: Calb biofilm kill)
COCc1nnc(NC(=O)c2ccc(S(=O)(=O)N(C)C3CCCCC3)cc2)o1	none
Cc1ccc(C2=[N+]([O-])C3(CCCCC/C3=N\NC(N)=S)N(O)C2(C)C)o1 (stereo not drawn)	none
CCOC(=O)Nc1ccc2c(c1)N(C(=O)N(CC)CC)c1ccccc1CC2	none (no result: PostGolgi ctrl, EphB4 antag, PostGolgi yeast)
N#Cc1c(N2CCCCC2)nc(N)c2c(N)nc3c(c12)CC(c1ccccc1)O3 (stereo not drawn)	PostGolgi ctrl 53
COc1cc(Cl)c(S(=O)(=O)NCc2cccnc2)cc1Cl	none
OCCN1CCOCCN(CCO)CCOCC1	none
COCCOc1cc(-n2ccnc2SC)c(Cl)cc1Cl	none (no result: Calb biofilm kill)
COCCC(=O)NC12CC3CC(CC(C3)C1)C2	PostGolgi ctrl 35
Cc1cccc(-n2ncc3c(N4CCCC4)ncnc32)c1	none (no result: PostGolgi ctrl, PostGolgi yeast)
Nc1cc(C(=O)c2ccccc2)ccc1N1CCOCC1	none (no result: PostGolgi ctrl, PostGolgi yeast)
O=C(Nc1ccccc1Cl)c1cc(S(=O)(=O)N2CCOCC2)cs1	PostGolgi ctrl 31
CCCn1c(SCC(=O)NC(C)C23CC4CC(CC(C4)C2)C3)n[nH]c1=O (stereo not drawn)	PostGolgi ctrl 38.1
COc1ccc(C(=O)N2CCN(c3ccc(C)cc3C)CC2)cc1OC	none (no result: EphB4 antag)
CN=c1scc(C)n1/N=C/c1ccc(O)c(O)c1O	none
Nc1nn(S(=O)(=O)c2cccc3nsnc23)cc1-c1ccc(Br)cc1	PostGolgi ctrl 72, PostGolgi yeast 79
COc1ccc(C(C(=O)OC(C)CN(C)C)c2ccccc2)cc1 (stereo not drawn)	PostGolgi yeast 35 (no result: Calb biofilm kill)
COc1cc2oc3ccccc3c2cc1N(CC(=O)N(C)C)S(=O)(=O)c1ccc(C)cc1	none (no result: Calb biofilm kill)
CSC(=NC#N)N1CCN(c2cccc(Cl)c2)CC1	none (no result: Calb biofilm kill)
CC1CCN(CCOc2cc(Cl)ccc2Cl)CC1	PostGolgi yeast 49
Cc1ccc(N2CCN(C(=O)c3ccccc3F)CC2)c(C)c1	PostGolgi ctrl 42 (no result: Calb biofilm kill)
CCCCc1c(C)c(C#N)c2[nH]c3ccccc3n2c1=O	PostGolgi ctrl 36
COc1ccc(S(=O)(=O)Nc2ccc(NC(C)=O)cc2)cc1	none
O=C(c1ccc(Br)cc1)c1cc(-c2ccccn2)c(N2CCOCC2)s1	PostGolgi ctrl 43 (no result: Calb biofilm kill)
Cc1cccc(-c2nnc(SCC(=O)Nc3nc4c(s3)CCCC4)n2C)c1	none (no result: PostGolgi ctrl, PostGolgi yeast)
CCCCc1cc(O)c(CCCC)c(O)c1	PostGolgi ctrl 42.2
CC1CCCC(C)N1C(=O)COC(=O)c1ccc(O)cc1 (stereo not drawn)	none
COc1ccc(C2OC(=O)c3ccccc3S2)cc1 (stereo not drawn)	none
O=C1CN(C(=O)c2ccccc2F)c2ccccc2N1	none
Cc1ccc(N(CC(=O)NC2CC3CCC2C3)S(C)(=O)=O)cc1C (stereo not drawn)	none
C=CCc1cccc(CNc2nc3ccccc3n2C(C)C)c1O	PostGolgi ctrl 47
C/C(CCc1oc2ccccc2c1-c1ccc(C)o1)=N/O	PostGolgi ctrl 47.1
CCCN(CCC)C(=O)Cc1coc2ccc3ccccc3c12	PostGolgi ctrl 42
O=C(NC1CCN(C(=O)N2c3ccccc3Sc3ccccc32)CC1)c1ccccc1Cl	PostGolgi ctrl 43.1 (no result: Calb biofilm kill)
CC(C)N=c1scc(-c2ccco2)n1/N=C/c1ccc(O)c(O)c1	PostGolgi ctrl 55.5
CCCSc1ncc(Cl)c(C(=O)Nc2ccc(S(=O)(=O)N3CC(C)OC(C)C3)cc2)n1 (stereo not drawn)	PostGolgi yeast 39
CCOC(=O)c1sc(/N=C/c2c(C)[nH]n(-c3ccccc3)c2=O)c(C#N)c1C	none (no result: Calb biofilm kill)
O=C1NC(c2ccccc2)=C(c2nc3ccccc3s2)C(c2ccc(F)cc2)N1 (stereo not drawn)	PostGolgi ctrl 41
OCC(O)CN1CCN(c2ccccc2)CC1 (stereo not drawn)	none (no result: PostGolgi ctrl, EphB4 antag, PostGolgi yeast)
Cc1ccc(CSc2nc3c(c(SCC(=O)O)n2)CCCC3)cc1	none (no result: Calb biofilm kill)
CSc1nc(-c2ccccc2)nc(N2CCCC2)c1C(C)=O	PostGolgi ctrl 39
c1ccc(CSc2nnc(-c3cccnc3)o2)cc1	none (no result: PostGolgi ctrl, PostGolgi yeast)
O=C(N1CCN(c2ccccn2)CC1)N1c2ccccc2Sc2ccccc21	PostGolgi ctrl 85.1
C(=C\c1ccccc1)/CSc1nnc(-c2cccnc2)o1	PostGolgi ctrl 33 (no result: Calb biofilm kill)
Fc1ccccc1CSc1nc2ccccc2[nH]1	none
Cc1ccc(N=c2ssnc2Cl)cc1	none
COc1ccc(N2CCN(CC(O)COc3ccc4c(c3)CCC4)CC2)cc1 (stereo not drawn)	PostGolgi ctrl 38
Cc1ccccc1C(=O)Nc1nc2n(n1)C(c1ccccc1)CC(=O)N2 (stereo not drawn)	none
O=C(OCCN1C(=O)c2ccccc2C1=O)C1CCN(S(=O)(=O)c2cccs2)CC1	none
COc1ccc(CNC(=O)C(c2ccco2)N(C(=O)c2csnn2)c2cccc(C)c2C)cc1 (stereo not drawn)	none (no result: PostGolgi ctrl, PostGolgi yeast)
CC(=O)Nc1nc(C=C(Cl)Cl)cs1	PostGolgi ctrl 32.8 (no result: EphB4 antag)
N/C(=N\OC(=O)c1ccccc1[N+](=O)[O-])c1cccnc1	none (no result: Calb biofilm kill)
Cc1nn(-c2ccccc2)c(C)c1C(=O)OCC(=O)N1c2ccccc2NC(=O)C1(C)C	none
COC(=O)NCC(c1cccnc1)N1CCN(c2ccccc2)CC1 (stereo not drawn)	none
CC1=NN(C(N)=S)C(=O)C1N=Nc1ccc(C)cc1C (stereo not drawn)	none (no result: Calb biofilm kill)
CSc1nnnn1-c1cccc(O)c1	none
O=S(=O)(NCC(c1cccnc1)N1CCN(c2ccccc2)CC1)c1cccs1 (stereo not drawn)	PostGolgi ctrl 55, PostGolgi yeast 88
